This note sets out measurements from PubChem BioAssay (NCATS).

Structures are written as SMILES. Results filed as inconclusive are left out. A number with no mark means an inactive call. Activity calls are given as the source filed them. Calls come from the whole dose curve; as a rule, active = well fitted cell-killing curve with a large enough effect; inconclusive = small, poorly fitted or top-dose-only effect, or effect the other way; inactive = no such curve, though single readings can be large or run the other way.

Assay [1] in a line: Quantitative High-Throughput drug screen in 47 multiple myeloma cell lines against the NCATS MIPE library collection: U266_ATCC cell viability assay (AID 1919864).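 For viability (% of DMSO control): 0% = media-only wells without cells and 100% = DMSO-only wells.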 Note: nearly all actives have a fitted effect of over 35% in size. In a few lines: (§1)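 Plated at 500 cells per well, myeloma lines received MIPE 4.0 compounds by pin tool. Following 48 h culture at 37 °C, CellTiter-Glo luminescence gave viability relative to DMSO and media-only controls.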

Assay [2] can be described thus: Quantitative High-Throughput drug screen in 47 multiple myeloma cell lines against the NCATS MIPE library collection: XG6_PLB cell viability assay (AID 1919865).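 For viability (% of control): 100% = DMSO-only wells and 0% = media-only wells.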 Note: nearly all actives have a fitted effect of over 40% in size. The method, boiled down:
as §1

Assay [3] in a line: Quantitative High-Throughput drug screen in 47 multiple myeloma cell lines against the NCATS MIPE library collection: VP6_DJ cell viability assay (AID 1919867).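 For viability (% of DMSO): 100% = DMSO-only wells and 0% = wells with media alone.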 Note: nearly all actives have a fitted effect of over 40% in size. In a few lines: as §1
Assay [4] in a line: Quantitative High-Throughput drug screen in 47 multiple myeloma cell lines against the NCATS MIPE library collection: PE2_PLB cell viability assay (AID 1919869).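 For viability (% of control): 100% = DMSO-only wells and 0% = cell-free media-only wells.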 Note: nearly all actives have a fitted effect of over 35% in size. The method, boiled down: as §1
Assay [5] is described as follows: Quantitative High-Throughput drug screen in 47 multiple myeloma cell lines against the NCATS MIPE library collection: PCM6_Riken cell viability assay (AID 1919870).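 For viability (% of control): 100% = DMSO-only wells and 0% = media-only wells.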 Note: nearly all actives have a fitted effect of over 30% in size. The method, boiled down:
as §1

Assay [6] is described as follows: Quantitative High-Throughput drug screen in 47 multiple myeloma cell lines against the NCATS MIPE library collection: RPMI8226_ATCC cell viability assay (AID 1919871). Note: nearly all actives have a fitted effect of over 30% in size. In a few lines: as §1
Assay [7] can be described thus: Quantitative High-Throughput drug screen in 47 multiple myeloma cell lines against the NCATS MIPE library collection: KMS11_JCRBsus cell viability assay (AID 1919873).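 For viability (% of control): 100% = DMSO-only wells and 0% = media-only wells without cells.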 Note: nearly all actives have a fitted effect of over 50% in size. The method, boiled down: as §1
The nature of assay [8]: Quantitative High-Throughput drug screen in 47 multiple myeloma cell lines against the NCATS MIPE library collection: OPM2_DSMZ cell viability assay (AID 1919872). Note: nearly all actives have a fitted effect of over 30% in size. The method, boiled down: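 qHTS of the MIPE 4.0 collection: 500 myeloma cells/well, 48 h drug exposure at 37C in 5% CO2, then CellTiter-Glo for 5 min at room temperature before luminescence reading.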
The nature of assay [9]: Quantitative High-Throughput drug screen in 47 multiple myeloma cell lines against the NCATS MIPE library collection: XG1_PLB cell viability assay (AID 1919866). Note: nearly all actives have a fitted effect of over 35% in size. The method, boiled down:
as §1

Assay [10] is described as follows: Quantitative High-Throughput drug screen in 47 multiple myeloma cell lines against the NCATS MIPE library collection: UTMC2_PLB cell viability assay (AID 1919868). Note: nearly all actives have a fitted effect of over 55% in size. The settings on record: CellTiter-Glo ATP luminescence, 48 h; viability (% of DMSO control): at 45.8 µM (top of the series). The method, boiled down: as §1
Potency is the fitted concentration of half-maximal effect.

As to `NC(=O)c1ncn([C@@H]2O[C@H](CO)[C@@H](O)[C@@H]2O)c1O`, the Potency entry in assay [1], in assay [2], in [3], in assay [4], in [5] and in assay [6] was “inactive” each time. Further, the Potency entry in assay [7] was “inactive”.
`CCCCCCCCCCCCCCCC(=O)OC[C@@H](NC(=O)C(Cl)Cl)[C@H](O)c1ccc([N+](=O)[O-])cc1`: the Potency result in assay [1], in assay [2], in assay [3], in assay [4], in [5] and in assay [8] was “inactive” each time. Besides, in assay [7], the Potency result is “inactive”.
With `CCOC(=O)C1=C(C)NC(=S)NC1c1cccc(O)c1` (configuration not stated), the Potency result in [1] is “inactive”. In addition, the Potency is 66.2 nM (active) in [9]; 29.6 nM (active) in assay [3]; 14.8 nM (active) in assay [4]; 37.2 nM (active) in assay [5]; 16.6 nM (active) in [7].
In the case of `CC(C)C[C@H](NC(=O)CNC(=O)c1cc(Cl)ccc1Cl)B1OC(=O)CC(CC(=O)O)(C(=O)O)O1` (some centres not stated), the Potency in assay [1] is 52.6 nM (active); in [2], 26.4 nM (active); in [3], 29.6 nM (active); in [4] it was 29.6 nM (active); in assay [5], 46.9 nM (active); in [6] it was 118 nM (active). In addition, the Potency in [8] is 132 nM (active); in [7], 41.8 nM (active).
On to `CCCCCCCCCCCC(CC1OC(=O)C1CCCCCC)OC(=O)C(CC(C)C)NC=O` (configuration not stated), for which the Potency result in assay [1], in assay [9], in assay [4] and in [7] was “inactive” each time. Also, the Potency in assay [3] is 7430 nM (active); in assay [5] it was 4690 nM (active); in assay [6] it was 18700 nM (active).
Take `NS(=O)(=O)OC[C@@H]1C[C@@H](n2ccc3c(N[C@H]4CCc5ccccc54)ncnc32)C[C@H]1O`: the Potency in assay [1] was 8330 nM (active); in assay [9], 332 nM (active); in assay [3] it was 1480 nM (active); in [5], 6620 nM (active); in assay [7] it was 296 nM (active).
With `CCc1cnn2c(NCc3ccc[n+]([O-])c3)cc(N3CCCC[C@@H]3CCO)nc12`, the Potency in assay [1] was 37.2 nM (active); in assay [9], 23.5 nM (active); in assay [3], 18.7 nM (active); in assay [10], 18.7 nM (active); in assay [4] it was 29.6 nM (active); in [5], 10.5 nM (active). Further, the Potency in assay [6] is 37.2 nM (active); in [8], 29.6 nM (active); in assay [7] it was 20.9 nM (active).
For the compound `Cn1cnc2c(F)c(Nc3ccc(Br)cc3F)c(C(=O)NOCCO)cc21`, the Potency result in assay [1], in [5] and in assay [7] was “inactive” throughout. The Potency was 13.2 nM (active) in assay [2] and 74.3 nM (active) in [4].
With `COc1cccc2c1C(=O)c1c(O)c3c(c(O)c1C2=O)C[C@@](O)(C(C)=O)C[C@H]3O[C@H]1C[C@H](N)[C@H](O)[C@H](C)O1`, the Potency in assay [1] was 166 nM (active); in [2] it was 46.9 nM (active); in [3], 41.8 nM (active); in assay [4], 41.8 nM (active); in assay [5], 29.6 nM (active); in assay [6], 235 nM (active). Besides, the Potency in assay [8] is 166 nM (active); in assay [7], 93.5 nM (active).
As for `C[C@H](NC(=O)[C@@H](O)c1cc(F)cc(F)c1)C(=O)N[C@@H]1C(=O)N(C)c2ccccc2-c2ccccc21`, the Potency entry in assay [1], in assay [5] and in assay [6] was “inactive” in each case. Further, the Potency in assay [2] was 11800 nM (active); in assay [7], 1870 nM (active).
For `COc1cccc2c1C(=O)c1c(O)c3c(c(O)c1C2=O)C[C@@](O)(C(=O)CO)C[C@H]3O[C@H]1C[C@H](N)[C@H](O)[C@H](C)O1`, the Potency is 372 nM (active) in assay [1]; 296 nM (active) in [9]; 264 nM (active) in assay [3]; 118 nM (active) in [10]; 118 nM (active) in [4]; 105 nM (active) in assay [5]. Besides, the Potency is 235 nM (active) in assay [6], 1180 nM (active) in assay [8] and 743 nM (active) in assay [7].
As to `O=c1ccn([C@@H]2O[C@H](CO)[C@H](O)[C@@H]2F)c(=O)[nH]1`, the values for the Potency in [1] and in assay [2] were 5900 nM (active) and 7430 nM (active), respectively. The Potency result in assay [8] and in [7] was “inactive” in each case.
`NC(=O)N1CCC(CC(=O)N2CCC([C@H]3c4ncc(Br)cc4CCc4cc(Cl)cc(Br)c43)CC2)CC1`: the Potency is 18700 nM (active) in assay [1]; 5260 nM (active) in [9]; 13200 nM (active) in assay [3]; 14800 nM (active) in assay [4]; 20900 nM (active) in assay [5]; 16600 nM (active) in assay [6]. In addition, the Potency in assay [7] was 10500 nM (active).
For the compound `COc1cc(C(=O)NC2CCN(C)CC2)ccc1Nc1ncc2c(n1)N(C1CCCC1)CCC(=O)N2C(C)C`, the Potency is 18700 nM (active) in assay [1]; 4690 nM (active) in [2]; 14800 nM (active) in [3]; 20900 nM (active) in assay [4]; 18700 nM (active) in assay [5]; 20900 nM (active) in assay [7].
With `CC(C)(C)[C@H](NC(=O)c1ccc(N)c(Cl)c1)C(=O)N1CCC[C@@H]1C(=O)N[C@H](C#N)CC(=O)O`, in assay [1], the viability (% of DMSO control) is 129% [at 3.51 µM]. The viability (% of control) was 104% [at 3.51 µM] in assay [2], 118% [at 3.51 µM] in [4], 122% [at 3.51 µM] in [5] and 102% [at 3.51 µM] in [7]. In addition, the Potency in assay [3] was 834 nM (active). In addition, in [8], the viability (% of DMSO) was 102% [at 3.51 µM].
Turning to `O=c1[nH]c(=O)n([C@H]2C[C@@H](O)[C@@H](CO)O2)cc1F`, the Potency was 23500 nM (active) in [1]; 9350 nM (active) in assay [9]; 18700 nM (active) in assay [3]; 10500 nM (active) in [10]; 14800 nM (active) in assay [4]; 14800 nM (active) in [5]. Moreover, the Potency in assay [7] was 526 nM (active).
